According to PubChem BioAssay (NCATS):
Results filed as inconclusive are left out. Active and inactive are the calls of the source. Calls come from the whole dose curve; as a rule, active = well fitted cell-killing curve with a large enough effect; inconclusive = small, poorly fitted or top-dose-only effect; inactive = flat fitted curve, though single readings scatter.

assay: Cellular viability qHTS for adrenocortical cancer (ACC) cell line NCI-H295R (AID 1963990); details: CellTiter-Glo ATP luminescence, 48 h; series mostly up to 46.1 µM; activity change, negative = viability loss: at the top concentration; note: nearly all actives have a fitted effect of over 60% in size;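 for activity change, negative = viability loss: 0% = DMSO only wells and -100% = full killing with cytotoxic reference compound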
Method in brief: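 Adrenocortical carcinoma cells, suspended at 300 000 cells/mL in serum-free DMEM plus ITS, rested overnight before pin transfer of compound. After two days' incubation, ATP-dependent luminescence was recorded and curve-fitted.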
Potency is the fitted concentration of half-maximal effect.

| Compound | activity change, negative = viability loss | Potency |
| --- | --- | --- |
| COc1ccc(CCC(C)=O)cc1 | -14.2% (inactive) |  |
| CC(=O)O[C@H]1C[C@@H]2CC[C@@H]3[C@H](CC[C@@]4(C)[C@H]3C[C@H]([N+]3(C)CCCCC3)[C@@H]4OC(C)=O)[C@@]2(C)C[C@@H]1N1CCCCC1 | 14.6% (inactive) |  |
| Nc1ncn([C@@H]2O[C@H](CO)[C@@H](O)[C@H]2O)c(=O)n1 |  | inactive |
| Cc1ccc(Cl)c(OCC(O)CNC(C)(C)C)c1 (centres undefined) | -26.7% (inactive) |  |
| CNC(=O)Oc1ccc2c(c1)[C@]1(C)CCN(C)[C@@H]1N2C | -0.239% (inactive) |  |
| CCCCOCCOC(=O)c1cccnc1 | -12% (inactive) |  |
| CCn1c(=O)c(-c2ccn[nH]2)cc2c(C)nc(N)nc21 |  | 7.08 µM (active) |
| COc1ccccc1O |  | 28.2 µM (active) |
| CC[C@@H](CO)NCCN[C@@H](CC)CO | 1.54% (inactive) |  |
| COC(=O)c1nc(Cl)c(Cl)nc1N |  | 0.103 µM (active) |
| COc1ccc(C(Cl)=C(c2ccc(OC)cc2)c2ccc(OC)cc2)cc1 | -6.96% (inactive) |  |
| O=C(NCN1CCOCC1)c1cnccn1 | 3.44% (inactive) |  |
| CC1(C)NC(=O)N(c2ccc([N+](=O)[O-])c(C(F)(F)F)c2)C1=O |  | inactive |
| CCOc1ccccc1C(N)=O | -12.7% (inactive) |  |
| CCCCCCCC(=O)[O-].CCCCCCCC(=O)[O-].[Zn+2] | -9.31% (inactive) |  |
| C[C@@H](N)C(=O)O | 7.05% (inactive) |  |
| Cc1ncc([N+](=O)[O-])n1C | -1.09% (inactive) |  |

| Compound | activity change, negative = viability loss | Potency |
| --- | --- | --- |
| O=c1[nH]c(=O)c2[nH]c(=O)[nH]c2[nH]1 |  | 2.66 µM (active) |
| CCCOC(=O)c1ccc(O)cc1 | -27% [at 92.7 µM] (inactive) |  |
| CCOC(=O)c1cccc(N)c1 | -9.08% (inactive) |  |
| CC(C)NNC(=O)c1ccncc1 | -3.6% (inactive) |  |
| Cc1cc(C(C)(C)C)c(O)c(C(C)(C)C)c1 |  | 25.9 µM (active) |
| NS(=O)(=O)c1ccc(N2CCCCS2(=O)=O)cc1 | -0.801% (inactive) |  |
| CCn1cc(C(=O)O)c(=O)c2cnc(N3CCCC3)nc21 | -14.1% [at 9.17 µM] (inactive) |  |
| O=c1[nH]c(=O)n([C@H]2C[C@H](O)[C@@H](CO)O2)cc1C(F)(F)F | -23.3% (inactive) |  |
| CCCCCCCC/C=C\CCCCCCCCN | 0.423% (inactive) |  |
| NNc1nncc2ccccc12 |  | inactive |
| C=C(C)C(=O)OCC(O)CO (centres undefined) | -24.2% (inactive) |  |
| CC1(C)OC[C@@H]2O[C@@]3(C(=O)O)OC(C)(C)O[C@H]3[C@@H]2O1 | 3.46% (inactive) |  |
| CCn1c(=O)c(-c2ccc(-c3cncs3)cc2Cl)cc2cnc(Nc3ccc(N4CCN(C)CC4)cc3)nc21 | -29.7% (inactive) |  |
| O=C(O)CC1CCC(c2ccc(-c3ccc(Nc4ccc(C(F)(F)F)nc4)cn3)cc2)CC1 (centres undefined) | -8.83% (inactive) |  |
| NC1CCN(c2cccc(Cl)n2)CC1 | -6.89% (inactive) |  |
| NC(=O)CCCCC1CCSS1 (centres undefined) | -0.786% (inactive) |  |
| c1ccc2c(CC3=NCCN3)cccc2c1 | -0.309% (inactive) |  |
